# Positions count from the first letter of the chain named.
# Legend:
# Assay in all cases: yeast three-hybrid, YBZ-1, SC-Leu-His + 0.5 mM 3-AT, 4 days
# Conditions in all cases: tags: N-Gal4 AD-HA kept; label: inside an RPR1-promoter hybrid RNA with tandem MS2 sites; ssRNA
# [1] = target: PUM1 PUF domain R3-RAH (Homo sapiens, UniProt Q14671 828-1176, C935R;R936A;Q939H)
# Procedure, shortened: (§1)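 A centromeric plasmid in strain YBZ-1 co-expressed Pumilio-1 PUF domain libraries, randomized at the three base-contacting residues of each repeat, with matching RNA elements; the strain carries a LexA–MS2 coat fusion and a HIS3 reporter. After four days on SC-Leu (input) or SC-Leu-His + 0.5 mM 3-AT (selection), the repeat regions were PCR-amplified and Illumina-sequenced. The interaction score is the log change in variant frequency from input to selection, using log2 and a pseudocount of 1 where absent.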
# [2] = target: PUM1 PUF domain R1-MYR (Homo sapiens, UniProt Q14671 828-1176, S863M;R864Y;Q867R)
# Procedure, shortened: as §1
# [3] = target: PUM1 PUF domain R5-RRC (Homo sapiens, UniProt Q14671 828-1176, C1007R;Q1011C)
# Procedure, shortened: as §1
# [4] = target: PUM1 PUF domain R5-MGR (Homo sapiens, UniProt Q14671 828-1176, C1007M;R1008G;Q1011R)
# Procedure, shortened: as §1
# [5] = target: PUM1 PUF domain R5-SGS (Homo sapiens, UniProt Q14671 828-1176, C1007S;R1008G;Q1011S)
# Procedure, shortened: as §1
# [6] = target: T1, PUM1 PUF domain R6-GFE (Homo sapiens, UniProt Q14671 828-1176, N1043G;Y1044F;Q1047E)
# T1 sequence: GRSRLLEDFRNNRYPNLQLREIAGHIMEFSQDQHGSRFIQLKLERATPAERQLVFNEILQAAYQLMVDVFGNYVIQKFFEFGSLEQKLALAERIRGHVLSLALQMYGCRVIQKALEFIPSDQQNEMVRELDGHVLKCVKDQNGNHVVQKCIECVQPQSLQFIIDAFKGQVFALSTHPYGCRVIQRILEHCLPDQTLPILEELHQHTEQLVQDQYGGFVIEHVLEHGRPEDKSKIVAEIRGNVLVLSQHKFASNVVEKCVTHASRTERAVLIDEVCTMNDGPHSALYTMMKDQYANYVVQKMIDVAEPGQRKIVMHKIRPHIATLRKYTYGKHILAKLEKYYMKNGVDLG
# Procedure, shortened: as §1
# [7] = target: T2, PUM1 PUF domain R6-AYM (Homo sapiens, UniProt Q14671 828-1176, N1043A;Q1047M)
# T2 sequence: T1 sequence with G216A, F217Y, E220M
# Procedure, shortened: as §1
# [8] = target: PUM1 PUF domain R8-KWH (Homo sapiens, UniProt Q14671 828-1176, N1122K;Y1123W;Q1126H)
# Procedure, shortened: as §1
# [9] = target: PUM1 PUF domain R3-APM (Homo sapiens, UniProt Q14671 828-1176, C935A;R936P;Q939M)
# Procedure, shortened: as §1
# [10] = target: PUM1 PUF domain R4-CPN (Homo sapiens, UniProt Q14671 828-1176, N971C;H972P;Q975N)
# Procedure, shortened: as §1
sequence,measurement,setting,value
GGCUAGAACUAGUGGAUCCCCCGGCGCCCGGCGGCUCGAGCCCGGGUAAGUGUAAUUAGUCUGCAUGCCGCCGGGCGCCAUGCCUGCAGGUCGACUCUAGAAAACAUG,binding signal,[1],3.61 log2 enrichment (interaction score)
GGCUAGAACUAGUGGAUCCCCCGGCGCCCGGCGGCUCGAGCCCGGGUAAGUGUAAAUCGUCUGCAUGCCGCCGGGCGCCAUGCCUGCAGGUCGACUCUAGAAAACAUG,binding signal,[2],3.82 log2 enrichment (interaction score)
GGCUAGAACUAGUGGAUCCCCCGGCGCCCGGCGGCUCGAGCCCGGGUAAGUGUCAAUAGUCUGCAUGCCGCCGGGCGCCAUGCCUGCAGGUCGACUCUAGAAAACAUG,binding signal,[3],3.9 log2 enrichment (interaction score)
same,binding signal,[4],3.14 log2 enrichment (interaction score)
GGCUAGAACUAGUGGAUCCCCCGGCGCCCGGCGGCUCGAGCCCGGGUAAGUGUGAAUAGUCUGCAUGCCGCCGGGCGCCAUGCCUGCAGGUCGACUCUAGAAAACAUG,binding signal,[5],2.71 log2 enrichment (interaction score)
same,binding signal,[3],1.37 log2 enrichment (interaction score)
GGCUAGAACUAGUGGAUCCCCCGGCGCCCGGCGGCUCGAGCCCGGGUAAGUGUAAAUUGUCUGCAUGCCGCCGGGCGCCAUGCCUGCAGGUCGACUCUAGAAAACAUG,binding signal,[2],3.58 log2 enrichment (interaction score)
GGCUAGAACUAGUGGAUCCCCCGGCGCCCGGCGGCUCGAGCCCGGGUAAGUGUUAAUAGUCUGCAUGCCGCCGGGCGCCAUGCCUGCAGGUCGACUCUAGAAAACAUG,binding signal,[3],4.61 log2 enrichment (interaction score)
GGCUAGAACUAGUGGAUCCCCCGGCGCCCGGCGGCUCGAGCCCGGGUAAGUGGAAAUAGUCUGCAUGCCGCCGGGCGCCAUGCCUGCAGGUCGACUCUAGAAAACAUG,binding signal,[6],5.67 log2 enrichment (interaction score)
GGCUAGAACUAGUGGAUCCCCCGGCGCCCGGCGGCUCGAGCCCGGGUAAGUGUAAAUAGUCUGCAUGCCGCCGGGCGCCAUGCCUGCAGGUCGACUCUAGAAAACAUG,binding signal,[7],4.27 log2 enrichment (interaction score)
same,binding signal,[8],4.79 log2 enrichment (interaction score)
same,binding signal,[9],2.44 log2 enrichment (interaction score)
same,binding signal,[10],3.19 log2 enrichment (interaction score)
same,binding signal,[3],2.21 log2 enrichment (interaction score)
same,binding signal,[4],1.08 log2 enrichment (interaction score)

# — publication PMC8384837, “Expanding the binding specificity for RNA recognition by a PUF domain”
